High-throughput results as filed in PubChem BioAssay.
IL1B secr inh: qHTS for Inhibitors of Inflammasome Signaling: IL-1-beta AlphaLISA Primary Screen; activity change, % at 57.5 µM; AID 743279, 2014; hit rate 4.7% among 360,000; THP-1 LPS/ATP IL-1B secretion, AlphaLISA, 16 h; stronger effect = lower value; in the data active = activity change below about -50%; inconclusive = mostly about -30% to -49%
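THP-1 cells pretreated 1 hr with compounds (up to 57.5 uM final), then stimulated with LPS (250 ng/mL final) plus ATP (1.25 mM final); secreted IL-1B measured by AlphaLISA after 16 hr, decreased signal indicating inhibition.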
HT1080 IDH1KD tx: qHTS for induction of synthetic lethality in tumor cells producing 2HG: qHTS for the HT-1080-IDH1KD cell line; HT-1080 IDH1 knockdown viability, ATP luminescence, 48 h; hit rate 2% among 360,000; Potency, µM (highest dose often 46.1 µM), most hits filed as cytotoxic
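CellTiter-Glo luminescence after 48 h compound exposure at 37 degrees C of IDH1-knockdown HT-1080 cells in 5% FBS RPMI. %Activity scaled between DMSO wells and cell-free media wells, with curves fitted and assigned curve classes.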
DT40 TDP1 CPT: qHTS for Inhibitors of human tyrosyl-DNA phosphodiesterase 1 (TDP1): qHTS in cells in presence of CPT. hit rate 12% among 420,000. Potency, µM (highest dose often 46.2 µM), hits mostly inhibitors. AID 686979, 2013. chicken DT40 Tdp1-/-;hTDP1 cells + 20 nM CPT, ATP luminescence, 48 h; also: nearly all actives have a fitted effect of over 55% in size
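Chicken DT40 Tdp1-/- cells stably complemented with human TDP1 were seeded at 400 cells/well in medium containing 20 nM camptothecin, exposed to pin-transferred compounds, and grown at 37 °C for at least 48 hr. Viability was read as ATP luminescence.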
TDP1 cell noCPT: qHTS for Inhibitors of human tyrosyl-DNA phosphodiesterase 1 (TDP1): qHTS in cells in absence of CPT | DT40 Tdp1-/- hTDP1 cells, no CPT, ATP luminescence, 48 h | hit rate 15% among 420,000 | AID 686978, 2013 | Potency, µM (titrated, usually from 46.2 µM), most hits filed as inhibitors; also: nearly all actives have a fitted effect of over 55% in size
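Stably hTDP1-transfected Tdp1-null chicken DT40 cells were treated with library compounds minus camptothecin and grown for at least 48 hr at 37 °C, after which cellular ATP was quantified by luminescence.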
HT1080NT lethal: qHTS for induction of synthetic lethality in tumor cells producing 2HG: qHTS for the HT-1080-NT fibrosarcoma cell line; Potency, µM (top dose mostly 46.1 µM), most hits filed as cytotoxic; HT-1080-NT fibrosarcoma viability, CellTiter-Glo ATP luminescence, 48 h; hit rate 1.6% among 360,000; AID 686970, 2013;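 also: NT is the 2HG producing partner of a matched IDH1 knockdown line; nearly all actives have a fitted effect of over 55% in size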
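Luminescent CellTiter-Glo readout after 48 hours of compound exposure at 37 degrees C defined viability of HT-1080-NT cells. Activity was normalized to DMSO wells and cell-free media wells; concentration-response curves were fitted and assigned curve classes.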
A number is an active result; - = inactive; ? = inconclusive; . = not tested or not shown; ! = a repeat was not active; [ ] = dose if it differs, or a comment. A selection: hits, their analogues and other compounds. The true share with any hit is near 19%. Unless noted, calls follow the shape of the dose curve; as a rule, active = well fitted curve in the direction sought with a large enough effect; inconclusive = small, poorly fitted or top-dose-only effect, or another doubt; inactive = no such curve, though single readings can be large; an effect the other way counts as inactive or inconclusive.

SMILES	IL1B secr inh	HT1080 IDH1KD tx	DT40 TDP1 CPT	TDP1 cell noCPT	HT1080NT lethal
COc1cc(/C=N/NC(=O)c2cc(-c3ccccc3)nc3ccccc23)cc(OC)c1O	-	-	?	?	-
O=C(O)CCN1C(=O)/C(=C\c2ccncc2)SC1=S	-	-	?	?	-
Fc1cccc(F)c1C(Nc1nncs1)Nc1nncs1	-	-	-	-	-
Cn1c(=O)oc2cc(S(=O)(=O)CCC(=O)N3CCN(c4cccc(Cl)c4)CC3)ccc21	.	.	18µM	12µM	.
Cn1cccc1C(=O)N1CCC2(CCN(Cc3ccc(C#N)cc3)CC2)CC1	.	.	-	?	.
CCCNC(=O)c1cc(C2CCCCN2C(=O)c2ccc(C(C)C)cc2)on1 (configuration not stated)	-	-	20.6µM	10.3µM	-
O=c1[nH]c2ccccc2nc1Cc1ccc([N+](=O)[O-])cc1	-	-	-	?	-
CCc1ccc(NC(=O)c2c(C(=O)Nc3ccccc3)sc3nc(C)cc(=O)n23)cc1	-	-	?	?	?
CC1CN(Cc2c(O)ccc3c(=O)c(-c4ccccc4)coc23)CC(C)O1 (configuration not stated)	-	-	-	-	-
CCC(Sc1ncnc2sc3c(c12)CCCC3)C(=O)OCC(C)C (configuration not stated)	.	.	26µM	?	.
CCC(=O)N1CCN(c2ccc(OC)cc2[N+](=O)[O-])CC1	-	-	-	-	-[9.24 µM]
Cc1ccc(-n2c(C)nc3c(cnn3-c3ccccc3Cl)c2=O)cc1C	-	-	-	-	-
CC(C)=CCN1CCN(Cc2cc(C(C)C)n[nH]2)CC1CCO (configuration not stated)	-	-	-	-	-
CCOC(=O)c1c(CN2CCN(CC#N)CC2)n(C)c2cc(Br)c(OC)cc12	-62.9	20.6µM	?	?	?
COC(=O)[C@@]12CCCN1[C@H](c1ccc(-c3ccccc3)cc1)[C@H]1C(=O)N(C)C(=O)[C@H]12	-	-	?	?	-
N#CCCN=C(NS(=O)(=O)c1ccccc1)c1ccccc1	-	-	-	-	-
Cc1nc(N2CCN(c3ccccn3)CC2)c2c(C)c(C(=O)Nc3ccc(Cl)cc3)sc2n1	-58	-	?	?	-
CCc1ccccc1N(CC(=O)N1CCN(c2ccc(F)cc2)CC1)S(C)(=O)=O	-	-[9.24 µM]	15µM	23µM	-
O=C1C(c2ccc(F)cc2)N(Cc2ccccc2Cl)C(=O)CN1C1CCCCC1 (configuration not stated)	.	.	23µM	21µM	.
CN(C(=O)CSc1nnc(-c2ccc(F)cc2)c2ccccc12)C1CCS(=O)(=O)C1 (configuration not stated)	-90.7	?	-	-	-
CC(C)CC1C(=O)N(Cc2cn(CCC3OCCCO3)nn2)CCS(=O)(=O)N1Cc1ccc(-c2ccc(F)cc2)cc1 (configuration not stated)	-	-	?	?	-
O=C(NC1CCCCC1)Oc1cc2oc(=O)sc2cc1Br	-	-	16µM	?	-
O=C(C1CCCN(CCCc2ccccc2)C1)N1CCCCCC1 (configuration not stated)	-	-	-	-	-
OCCOCCn1c(C(CO)Nc2nc(-c3ccc(Cl)cc3)cs2)nc2ccccc21 (configuration not stated)	?	-	29µM	18µM	-
[N-]=[N+]=NC(c1ccccc1)C(NC(=O)c1cc(C(F)(F)F)cc(C(F)(F)F)c1)c1ccccc1 (configuration not stated)	-	?	?	23µM	?
SMILES	IL1B secr inh	HT1080 IDH1KD tx	DT40 TDP1 CPT	TDP1 cell noCPT	HT1080NT lethal
CC(C)c1ccc(NC(=O)C(Cc2ccccc2)NS(=O)(=O)c2ccc3c(c2)CCC(=O)N3)cc1 (configuration not stated)	.	.	-	?	.
COc1cccc(OC)c1C(=O)Oc1ccc2c(c1)O/C(=C\c1ccncc1)C2=O	-100.7	?	18.4µM	11.6µM	18.4µM
Cc1cc(C)n2nc(SCCC(=O)NCc3ccccc3)nc2n1	-	-	-	-	-
CC1CN(C(=O)CCNC(=O)c2ccc(Cl)cc2)CC(C)O1 (configuration not stated)	-	-	-	-	-
Cc1ccc(S(=O)(=O)N2C[C@@H]3CCCC[C@@H]3[C@@H](C)[C@H]2c2cn(Cc3ccccc3)c3ncccc23)cc1	-	-	12µM	?	-
Cc1cccc(CNC(=O)CCCN2C(=O)COc3ccc(C)cc32)c1	.	.	15µM	?	.
COc1cccc(-n2nnnc2SCC(=O)Nc2ccc(NC(C)=O)cc2)c1	-	-	?	23µM	-
Cc1nc(C)n(CC(=O)N2CCCC(C(=O)c3ccc(Cl)cc3C)C2)n1 (configuration not stated)	-	-	0.41µM	18µM	-
Nc1nnc(SCC(=O)OCC(=O)NC23CC4CC(CC(C4)C2)C3)s1	-	-	-	-	-
CCCC1=[N+](CC(=O)c2ccccc2)CCn2c(C)ccc21	?	-	2.9µM	2.1µM	-
CCn1c(O)c(/C=C2\C=NN=C2c2ccc(C)cc2)sc1=S	-	-	-	-	-
CC(C)n1cc(C(=O)c2cc(Br)ccc2O)cc(C#N)c1=O	-	-	?	18µM	-
Cc1ccc(-n2nc(C)c3c(C)cc(=O)n(CC(=O)Nc4cccc(C)c4C)c32)cc1	.	.	-	1.2µM	.
CNC(=S)N1N=C(c2cccs2)CC1c1ccc(F)cc1 (configuration not stated)	-51	-	-	-	-
CCOc1ccc(NC(=O)CCn2nc(C)c(S(=O)(=O)N3CCCCC3)c2C)cc1	-	-	?	?	-
C=CCn1c(SCC(=O)c2[nH]c(C)c(C(=O)OCC)c2C)nc2scc(-c3ccc(OC)c(OC)c3)c2c1=O	-	-	15µM	13µM	-
Cc1cccn2c(=O)c3cc(C(=O)NCc4ccco4)c(=N)n(C4CCCC4)c3nc12	-	-	?	23µM	-
O=C(CSc1ccc(Cl)cc1)Nc1ccccc1N1CCN(C(=O)c2ccccc2)CC1	-	-	16.4µM	18.4µM	?
Cc1ccccc1C(=O)N1CCC(C(=O)Nc2ccc(C(C)C)cc2)CC1	-	-	7.31µM	5.17µM	-
S=C(NCCCc1ccccc1)Nc1ccccc1	-	-	23.1µM	?	-
Cc1ccc2c(CC(=O)NCc3ccco3)coc2c1C	-	7.3µM	13µM	12µM	5.2µM
Cc1ccc(-c2n[nH]c(=O)c3ccccc23)cc1S(=O)(=O)NC(C)(C)C	-	-	?	-	-
Cc1ccc2c(c1)N(CC(=O)NCCCN1CC(C)CC(C)C1)C(=O)c1cccnc1O2 (configuration not stated)	-	-	-	-	-
